Bioassay records as filed in PubChem BioAssay.
FadD28 binding = blocks FadD28 binding to the bisubstrate probe. fluorescence polarization. inhibition, % at 12.5 µM. hit rate 0.22% among 360,000. AID 588549; in the data active = inhibition above about 8.5%, passing the limit was not always enough; inconclusive = no clear call, values can overlap the other calls
Y pestis TopoI = Y. pestis Topo-I inhibition via cleavage products. AID 504884. activity, % at 10 µM. hit rate 0.064% among 360,000. Y. pestis Topo-I cleavage product accumulation, plate reader; in the data active = activity above about 50%, passing the limit was not always enough; inconclusive = no clear call, values can overlap the other calls
BioA inh = inhibitors of Mycobacterium tuberculosis BioA enzyme; inhibition, % at 9.99 µM; hit rate 0.096% among 360,000; purified M. tuberculosis BioA enzyme, plate reader; in the data active = inhibition above about 40%; inconclusive = no clear call, values can overlap the other calls
PfHsp40 yeast = compounds rescuing yeast from Plasmodium falciparum HSP40 toxicity; S. cerevisiae expressing PfHsp40, growth rescue, ATP luminescence; AID 504582; growth rescue, % at 12.5 µM; hit rate 0.68% among 340,000; in the data active = growth rescue above about 28%, passing the limit was not always enough; inconclusive = no clear call, values can overlap the other calls;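 note: yeast W303a lacking pdr1 and pdr3 grown in galactose medium; growth measured after three days at 30 °C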
PrP UTR inh = suppresses PrP 5' UTR mRNA reporter expression; AID 488862; hit rate 0.35% among 340,000; cell-based PrP 5' UTR mRNA reporter, plate reader; inhibition, % (no concentration beside the values); in the data active = inhibition above about 52%; note: 0 = median of the neutral control wells
PrP 5UTR single = prion 5' UTR mRNA inhibition, cherry-pick retest; cell-based prion protein 5' UTR reporter, plate reader; shares compounds with PrP UTR inh; hit rate 48% among 1,100; inhibition, % at 2.5 µM; in the data active = inhibition above about 54%; inconclusive = no clear call, values can overlap the other calls
* hit, by the source's call; u = inconclusive; x = no result given. This is a sample that favours compounds with a hit; in the whole collection about 1.1% have one here.

SMILES	FadD28 binding	Y pestis TopoI	BioA inh	PfHsp40 yeast	PrP UTR inh	PrP 5UTR single
COCC(=O)N(C)C[C@H]1Oc2cc(-c3ccc(OC)cc3)ccc2S(=O)(=O)N([C@@H](C)CO)C[C@@H]1C	x	x	0	x	x	x
OCC1=C[C@@H](O)C2C=CO[C@@H](O[C@@H]3O[C@H](CO)[C@@H](O)[C@H](O)[C@H]3O)C12 (some centres not stated)	-2	0	-1	-1	-20	x
COc1ccc(S(=O)(=O)Nc2ccc3c(c2)C(=O)N([C@H](C)CO)C[C@H](C)[C@@H](CN(C)Cc2ccccc2)OCCCC[C@H](C)O3)cc1	x	x	7	x	x	x
N#Cc1cn(C2OC(CO)C(O)C2O)c2ncnc(N)c12 (configuration not stated)	0	-2	x	-1	58*	75*
Cc1ccc(S(=O)(=O)NNC(=O)c2c(O)c3ccccc3[nH]c2=O)cc1	-3	1	-1	-2	-20	x
COc1ccc(NC(=S)N(CCC(C)C)C2CCN(C(C)C)CC2)cc1	x	-10	1	0	-18	x
COC(=O)c1ccccc1NC(=O)Cn1c(-c2nonc2N)nc2ccccc21	-1	16	0	0	70*	91*
Cc1ccc(S(=O)(=O)N(C)C[C@H]2Oc3ccc(NC(=O)Nc4ccccc4)cc3C(=O)N([C@@H](C)CO)C[C@@H]2C)cc1	x	x	0	x	x	x
CC(=O)OC1CC2OC3C=C(C)CCC3(C)C1(C)C21CO1 (configuration not stated)	-1	1	0	x	x	x
C[n+]1c(-c2ccccc2)cc2c(=Cc3ccc([N+](=O)[O-])cc3)c3ccccc3n21	-5	-22	x	2	-18	x
OCC1=C[C@@H](O)[C@@H]2C=CO[C@@H](O[C@@H]3O[C@H](CO)[C@@H](O)[C@H](O)[C@H]3O)[C@H]12	-2	3	1	0	65*	4
CCOc1ccccc1N(CC(=O)Nc1cccnc1)S(=O)(=O)c1ccc(C)cc1	-6	20	x	0	54*	-17
CC=Cc1ccc2n(c1=O)C[C@@H]1[C@@H](CO)[C@H](C(=O)NCCc3ccncc3)[C@H]2N1Cc1ccncc1 (mixture of isomers)	x	x	-2	x	x	x
CC(C)c1nnc(NC(=O)c2ccc3c(c2)OCO3)s1	-2	0	x	-2	54*	u
CC(=O)O[C@H]1C(=O)[C@]2(C)[C@H]([C@H](OC(=O)c3ccccc3)[C@]3(O)C[C@H](OC(=O)[C@H](O)[C@@H](NC(=O)c4ccccc4)c4ccccc4)C(C)=C1C3(C)C)[C@]1(OC(C)=O)CO[C@@H]1C[C@@H]2O	-2	31	-2	5	53*	89*
CCNC(=O)C[C@H]1C=C[C@@H](NS(=O)(=O)c2ccc(F)cc2)[C@@H](CO)O1	x	x	-1	x	x	x
CC(=NNC(=S)N(Cc1ccccn1)Cc1ccccn1)c1cnccn1	-1	8	x	113*	80*	58*
O=C(c1ccco1)N1CCN(S(=O)(=O)/C=C/c2ccccc2)CC1	-3	3	x	0	56*	11
Cc1noc(C)c1NC(=O)Nc1ccc2c(c1)C(=O)N([C@@H](C)CO)C[C@@H](C)[C@@H](CN(C)S(=O)(=O)c1ccc(F)cc1)OCCCC[C@@H](C)O2	x	x	0	x	x	x
O=C(NC1CCCCC1)c1cc(C(=O)c2ccccc2Br)c[nH]1	-1	-3	1	-1	71*	-13
CC(=O)Oc1c(I)cc(I)cc1C(=O)Nc1ccc(Cl)cc1	1	-3	-4	217*	-18	x
COC(=O)c1cc(C(=O)N2CCN(c3cccc(Cl)c3)CC2)cc([N+](=O)[O-])c1	-1	10	x	3	62*	87*
O=C(Nc1nc2cc3c(cc2s1)OCO3)C1=COCCO1	-3	-13	0	0	70*	64*
CCOC(=O)C1=C(C)NC(C)=C(C(=O)OC)C1c1cccc([N+](=O)[O-])c1 (configuration not stated)	0	-13	4	0	7	x
CC1=NN(c2nc(-c3ccc(F)cc3)cs2)C(=O)C1	18*	-14	-3	13	-15	x
CCOC(=O)c1c(/N=C/c2c(O)n(-c3ccccc3F)c(=S)[nH]c2=O)sc2c1CCCC2	2	14	0	2	-16	x
Cc1ccc(S(=O)(=O)Nc2cccc3c2O[C@@H](CN(C)Cc2ccc(-c4ccccc4)cc2)[C@H](C)CN([C@@H](C)CO)C3=O)cc1	x	x	-3	x	x	x
NNC(=S)NC1CCCCC1	-3	-4	-2	1	80*	-18
COC(=O)c1[nH]c2cccc(OC)c2c1NC(=O)CN1CCOCC1	-4	10	3	52*	-17	x
